From PubChem BioAssay (Tox21)
Records with an inconclusive call do not appear. Activity calls are given as the source filed them. Unless noted, the call rests on the fitted dose curve; in most records, active means well fitted curve in the direction sought with a large enough effect in the repeat runs; inconclusive means weak or mixed curves; inactive means no such curve, though single readings can be large; an effect the other way counts as inactive or inconclusive.

Tests used:
[1] = qHTS assay to identify small molecule antagonists of the sonic hedgehog signaling (Shh) pathway (AID 1259369; calls by dose curve; further: nearly all actives have a fitted effect of over 45% in size)
Procedure, shortened: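 Luminescence readout: firefly Luc under Gli1 response element in 3T3Gli1-Luc cells (NIH/3T3 clone). Antagonist mode, stimulation by conditioned medium; compound exposure 24hr at 37 C, 5% CO2.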

[2] = target: Estrogen receptor beta (Homo sapiens) (UniProt Q92731); assay: qHTS assay to identify small molecule agonists of the estrogen receptor beta (ER-beta) signaling pathway (AID 1259377; active means well fitted activation curve with a large enough effect in the signal ratio in the repeat runs, not every such curve was filed as active; the % refers to the signal ratio)
Procedure, shortened: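 Read-out: beta-lactamase FRET fluorescence. Cell line: ER-beta-UAS-bla HEK293T in 2% charcoal-stripped FBS. Exposure: 16 hr at 37C. Substrate step: 2 h at room temperature.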

[3] = target: Estrogen receptor beta (Homo sapiens) (UniProt Q92731); assay: qHTS assay to identify small molecule antagonists of the estrogen receptor beta (ER-beta) signaling pathway (AID 1259378; active means well fitted inhibition curve with a large enough effect in the signal ratio in the repeat runs, not every such curve was filed as active; the % refers to the signal ratio)
Procedure, shortened: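 ER-beta-UAS-bla HEK293T (GripTite) cells in 2% charcoal-stripped FBS medium were preincubated 6 hr at 37C, dosed with compound, then stimulated with 1 nM E2 (final) for 16 hr; beta-lactamase reporter read by B/G FRET fluorescence after 2 hr substrate loading.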

[4] = qHTS assay to identify small molecule agonists of the androgen receptor (AR) signaling pathway in the presence of an antagonist - cell viability counter screen (AID 1259379);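 further: MDA-kb2 human breast cancer cells carrying an MMTV luciferase reporter; series mostly up to about 92 µM; nearly all actives have a fitted effect of over 25% in size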
Procedure, shortened: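 Viability counter screen: CellTiter-Fluor fluorescence, measured in the same wells as the luciferase read-out. MDA-kb2 cells, 3,000/well, with nilutamide at 3.0uM final and compounds at 15 concentrations, 16 hr at 37C, 0% CO2.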

[5] = qHTS assay to identify small molecule agonists of the estrogen receptor beta (ER-beta) signaling pathway - cell viability counter screen (AID 1259380); further: nearly all actives have a fitted effect of over 30% in size
Procedure, shortened: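 Luminescence read-out (CellTiter-Glo, 30 min, room temp) taken in the same wells as the beta-lactamase reporter assay; ER-beta-UAS-bla HEK293T cells exposed to DMSO-dissolved compounds for 16 hr at 37C in 2% charcoal-stripped FBS medium.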

[6] = qHTS assay to identify small molecule antagonists of the estrogen receptor beta (ER-beta) signaling pathway - cell viability counter screen (AID 1259382); further: series mostly up to about 92 µM; nearly all actives have a fitted effect of over 55% in size
Procedure, shortened: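 Luminescent ATP read-out (CellTiter-Glo, 30 min, RT) taken in the same wells as the bla reporter assay. HEK293T ER-beta-UAS-bla cells in 2% charcoal-stripped FBS were exposed to compounds with 1nM E2 for 16 hr at 37C.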

[7] = qHTS assay to identify small molecule agonists or antagonists of the thyroid stimulating hormone receptor (TSHR) signaling pathway - wild type cell line counter screen (AID 1259384; calls by dose curve)
Procedure, shortened: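 Wild-type HEK293 cells were plated 18 h at 37 C/5% CO2, pin-dosed with compound plus Ro20-1724 medium, held 30 min at room temperature, then given cAMP-d2 and anti-cAMP-cryptate; fluorescence was read after 1 h. Fifteen concentrations, triplicate.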

[8] = target: Thyrotropin receptor (Homo sapiens) (UniProt P16473); assay: qHTS assay to identify small molecule antagonists of the thyroid stimulating hormone receptor (TSHR) signaling pathway (AID 1259385; calls by dose curve; further: nearly all actives have a fitted effect of over 20% in size)
Procedure, shortened: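 TSHR-HEK293 cells were plated and held 18 h at 37C/5% CO2, then given compound plus Ro20-1724 and stimulated with TSH at 1.5 ng/mL final. After 30 min at room temperature, cAMP was detected with cAMP-d2/anti-cAMP-cryptate (1 h) by fluorescence.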

[9] = qHTS assay to identify small molecule agonists of the estrogen receptor alpha (ER-alpha) signaling pathway in the presence of an antagonist - cell viability counter screen (AID 1259386);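 further: series mostly up to about 92 µM; cells exposed to compounds for 22 h at 37 °C before the viability read; nearly all actives have a fitted effect of over 30% in size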
Procedure, shortened: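 Read-out: CellTiter-Fluor fluorescence after 1hr reagent incubation, measured in the same wells as the luciferase readout. VM7Luc4E2 cells were exposed to 15 compound concentrations with 10.0nM ICI-182,780 for 22hr at 37C.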

[10] = target: Progesterone receptor (Homo sapiens) (UniProt P06401); assay: qHTS assay to identify small molecule agonists of the progesterone receptor (PR) signaling pathway (AID 1346784; calls by dose curve; further: nearly all actives have a fitted effect of over 30% in size)
Procedure, shortened: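 Compounds were tested for PR agonism in HEK 293T cells bearing a beta-lactamase gene under UAS control. Treatment lasted 16 hr at 37C; signal came from fluorescence of a FRET substrate.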

[11] = target: Progesterone receptor (Homo sapiens) (UniProt P06401); assay: qHTS assay to identify small molecule antagonists of the progesterone receptor (PR) signaling pathway (AID 1346795; active means well fitted inhibition curve with a large enough effect in the signal ratio in the repeat runs, not every such curve was filed as active; the % refers to the signal ratio)
Procedure, shortened: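 In HEK293T cells bearing the PR-UAS-bla reporter, compound effects on promegestone-driven (1 nM) beta-lactamase expression are assessed after 16 hr using a fluorescent FRET substrate incubated 2 hr at room temperature.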

[12] = qHTS assay to identify small molecule antagonists of the progesterone receptor (PR) signaling pathway - cell viability counter screen (AID 1346798); further: series mostly up to about 92 µM; nearly all actives have a fitted effect of over 50% in size
Procedure, shortened: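 Following a 4 hr attachment, PR-UAS-bla HEK293T cells in charcoal-stripped FBS medium were exposed to compounds with R5020 for 16 hr; CellTiter-Glo was added and luminescence read after 30 min at room temperature.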

[13] = qHTS assay to identify small molecule agonists of the progesterone receptor (PR) signaling pathway - cell viability counter screen (AID 1346799; calls by dose curve; further: nearly all actives have a fitted effect of over 45% in size)
Procedure, shortened: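 Here, 3,000 PR-UAS-bla HEK293T cells per well were treated with compounds for 16 hr after a 6 hr preincubation at 37C and 5% CO2; cell viability is the CellTiter-Glo luminescence signal.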

[14] = qHTS assay to identify small molecule antagonists of the TGF-beta/Smad signaling pathway - cell viability counter screen (AID 1346824); further: nearly all actives have a fitted effect of over 50% in size
Procedure, shortened: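 SBE-bla HEK 293T cells were plated overnight at 37 C, then given compounds in DMSO plus TGF-beta1 (added as 0.25 ng/mL solution) for 5 hr. After the bla read, CellTiter-Glo was added to the same wells and luminescence read after 30 min at room temperature.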

[15] = qHTS assay to identify small molecule agonists of the TGF-beta/Smad signaling pathway - cell viability counter screen (AID 1346829); further: top concentration of the series differs between compounds; nearly all actives have a fitted effect of over 45% in size
Procedure, shortened: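 HEK 293T SBE-bla line, 5 hr compound exposure at 37 C, multiplexed CellTiter-Glo viability read by luminescence.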

[16] = qHTS assay to identify small molecule agonists of the TGF-beta/Smad signaling pathway (AID 1346859; active means well fitted activation curve with a large enough effect in the signal ratio in the repeat runs, not every such curve was filed as active; the % refers to the signal ratio; further: series mostly up to about 77 µM)
Procedure, shortened: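 Each well held 4,000 SBE-bla HEK 293T cells incubated overnight before compound addition; 5 hr later the cleavable FRET substrate went on for 2 hr at room temperature, and fluorescence was read at two emissions.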

[17] = target: Thyrotropin-releasing hormone receptor (Homo sapiens) (UniProt P34981); assay: qHTS assay to identify small molecule antagonists of the thyrotropin-releasing hormone receptor (TRHR) signaling pathway (AID 1346877; active means well fitted inhibition curve with a large enough effect in the repeat runs, not every such curve was filed as active; further: series mostly up to about 51 µM)
Procedure, shortened: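 HEK293/TRHR cells, 18 h, 37 °C; Ca2+ dye 2 h; cpd 5 min RT; TRH 1 nM final; fluorescence read 3 min, 1 s intervals; 15 concs, triplicate.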

[18] = target: Thyrotropin-releasing hormone receptor (Homo sapiens) (UniProt P34981); assay: qHTS assay to identify small molecule agonists of the thyrotropin-releasing hormone receptor (TRHR) signaling pathway (AID 1346891; calls by dose curve; further: series mostly up to about 58 µM)
Procedure, shortened: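 Screening of agonists relied on calcium signalling in HEK293 cells expressing human TRHR: dye loading 2 h at 37 °C preceded compound addition and a 3-min fluorescence time course.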

[19] = target: Estrogen receptor (Homo sapiens) (UniProt P03372); assay: qHTS assay to identify small molecule agonists of the estrogen receptor alpha (ER-alpha) signaling pathway in the presence of an antagonist (AID 1259383; calls by dose curve; further: top concentration of the series differs between compounds; nearly all actives have a fitted effect of over 15% in size)
Procedure, shortened: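 Luciferase luminescence (ONE-Glo, 30min at room temperature) measured in VM7Luc4E2 cells after 22hr compound exposure at 15 concentrations, with 10.0nM ICI-182,780 final present; cells express endogenous ER-alpha and carry four EREs upstream of luciferase.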

[20] = target: Androgen receptor (Homo sapiens) (UniProt P10275); assay: qHTS assay to identify small molecule agonists of the androgen receptor (AR) signaling pathway in the presence of an antagonist (AID 1259381; calls by dose curve; further: nearly all actives have a fitted effect of over 15% in size)
Procedure, shortened: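 Luciferase read-out (ONE-Glo, 30min room temperature) in MDA-kb2 MMTV-reporter cells; agonist mode run in presence of AR antagonist nilutamide, 3.0uM final. Compounds tested as 15-point series, 16hr exposure at 37C, 0% CO2.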
On the % scale 0 is the no-effect control and ±100 the full control effect.

Sequence of Progesterone receptor (Homo sapiens) (P06401 whole entry, looked up): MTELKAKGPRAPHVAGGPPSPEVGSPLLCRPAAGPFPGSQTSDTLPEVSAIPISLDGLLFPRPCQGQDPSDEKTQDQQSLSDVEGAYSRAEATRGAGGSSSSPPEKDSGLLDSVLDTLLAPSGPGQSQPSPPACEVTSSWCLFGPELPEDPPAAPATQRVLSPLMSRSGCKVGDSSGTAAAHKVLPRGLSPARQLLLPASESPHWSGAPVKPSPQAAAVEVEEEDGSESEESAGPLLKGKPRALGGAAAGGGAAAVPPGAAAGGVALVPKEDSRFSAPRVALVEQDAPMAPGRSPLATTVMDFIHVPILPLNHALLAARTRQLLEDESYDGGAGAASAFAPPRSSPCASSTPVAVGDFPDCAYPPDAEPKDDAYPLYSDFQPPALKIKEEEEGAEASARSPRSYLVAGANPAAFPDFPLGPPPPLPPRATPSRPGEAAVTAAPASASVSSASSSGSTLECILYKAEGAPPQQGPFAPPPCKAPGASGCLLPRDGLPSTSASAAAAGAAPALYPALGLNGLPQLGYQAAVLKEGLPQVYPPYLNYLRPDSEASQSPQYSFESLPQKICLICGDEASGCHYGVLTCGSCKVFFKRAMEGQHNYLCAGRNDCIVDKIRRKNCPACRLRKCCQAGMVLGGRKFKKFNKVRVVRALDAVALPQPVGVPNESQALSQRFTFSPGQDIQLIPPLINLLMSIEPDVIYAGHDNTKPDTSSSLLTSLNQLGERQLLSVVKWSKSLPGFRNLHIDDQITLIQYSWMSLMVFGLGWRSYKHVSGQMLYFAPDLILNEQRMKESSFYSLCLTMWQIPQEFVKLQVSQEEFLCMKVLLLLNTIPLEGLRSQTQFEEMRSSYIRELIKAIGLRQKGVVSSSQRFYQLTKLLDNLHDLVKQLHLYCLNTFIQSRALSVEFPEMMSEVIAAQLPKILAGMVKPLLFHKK
Sequence of Estrogen receptor beta (Homo sapiens) (Q92731 whole entry, looked up): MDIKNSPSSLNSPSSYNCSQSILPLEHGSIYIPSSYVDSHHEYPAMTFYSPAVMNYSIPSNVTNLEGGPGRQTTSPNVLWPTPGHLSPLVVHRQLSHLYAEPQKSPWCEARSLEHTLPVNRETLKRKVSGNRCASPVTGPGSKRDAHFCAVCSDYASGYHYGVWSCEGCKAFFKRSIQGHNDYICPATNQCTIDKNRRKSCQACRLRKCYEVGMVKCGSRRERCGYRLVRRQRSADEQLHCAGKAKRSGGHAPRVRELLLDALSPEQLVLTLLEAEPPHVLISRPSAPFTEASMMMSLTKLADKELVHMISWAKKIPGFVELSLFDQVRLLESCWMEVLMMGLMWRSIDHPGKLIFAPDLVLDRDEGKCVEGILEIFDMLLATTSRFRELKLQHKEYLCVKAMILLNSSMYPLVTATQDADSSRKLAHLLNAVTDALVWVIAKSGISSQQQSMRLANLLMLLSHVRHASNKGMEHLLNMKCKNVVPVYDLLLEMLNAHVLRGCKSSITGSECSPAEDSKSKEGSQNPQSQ
Sequence of Thyrotropin-releasing hormone receptor (Homo sapiens) (P34981 whole entry, looked up): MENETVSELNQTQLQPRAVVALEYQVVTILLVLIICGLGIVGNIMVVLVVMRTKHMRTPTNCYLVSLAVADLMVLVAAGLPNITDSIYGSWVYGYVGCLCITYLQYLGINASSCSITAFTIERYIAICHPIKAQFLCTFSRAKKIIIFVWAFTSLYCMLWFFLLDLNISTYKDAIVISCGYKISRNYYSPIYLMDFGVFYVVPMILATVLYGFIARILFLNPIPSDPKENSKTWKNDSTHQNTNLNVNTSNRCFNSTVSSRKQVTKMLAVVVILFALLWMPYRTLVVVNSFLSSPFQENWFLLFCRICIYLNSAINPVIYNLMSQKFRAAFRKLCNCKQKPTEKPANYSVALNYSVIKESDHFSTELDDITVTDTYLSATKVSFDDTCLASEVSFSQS
Sequence of Thyrotropin receptor (Homo sapiens) (P16473 whole entry, looked up): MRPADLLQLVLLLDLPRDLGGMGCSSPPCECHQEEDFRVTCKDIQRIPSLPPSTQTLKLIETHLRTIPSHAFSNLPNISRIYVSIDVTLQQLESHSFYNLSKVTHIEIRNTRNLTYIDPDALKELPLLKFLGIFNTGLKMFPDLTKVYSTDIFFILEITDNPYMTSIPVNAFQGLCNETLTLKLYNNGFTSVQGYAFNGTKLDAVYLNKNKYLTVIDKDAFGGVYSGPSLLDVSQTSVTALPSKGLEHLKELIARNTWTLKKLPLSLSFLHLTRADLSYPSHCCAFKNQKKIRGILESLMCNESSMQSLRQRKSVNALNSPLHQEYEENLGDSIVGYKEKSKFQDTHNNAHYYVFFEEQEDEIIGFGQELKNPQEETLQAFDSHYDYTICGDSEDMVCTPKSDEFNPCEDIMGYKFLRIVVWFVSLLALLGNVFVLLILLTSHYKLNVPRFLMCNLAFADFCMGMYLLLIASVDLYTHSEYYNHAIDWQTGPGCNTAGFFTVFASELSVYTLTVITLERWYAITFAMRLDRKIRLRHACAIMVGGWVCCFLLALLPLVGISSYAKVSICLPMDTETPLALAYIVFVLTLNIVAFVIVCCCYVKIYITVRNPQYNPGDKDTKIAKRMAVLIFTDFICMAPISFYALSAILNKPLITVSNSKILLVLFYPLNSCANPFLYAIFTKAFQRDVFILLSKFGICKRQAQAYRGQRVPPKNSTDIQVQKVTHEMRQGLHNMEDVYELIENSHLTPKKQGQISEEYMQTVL
Sequence of Estrogen receptor (Homo sapiens) (P03372 whole entry, looked up): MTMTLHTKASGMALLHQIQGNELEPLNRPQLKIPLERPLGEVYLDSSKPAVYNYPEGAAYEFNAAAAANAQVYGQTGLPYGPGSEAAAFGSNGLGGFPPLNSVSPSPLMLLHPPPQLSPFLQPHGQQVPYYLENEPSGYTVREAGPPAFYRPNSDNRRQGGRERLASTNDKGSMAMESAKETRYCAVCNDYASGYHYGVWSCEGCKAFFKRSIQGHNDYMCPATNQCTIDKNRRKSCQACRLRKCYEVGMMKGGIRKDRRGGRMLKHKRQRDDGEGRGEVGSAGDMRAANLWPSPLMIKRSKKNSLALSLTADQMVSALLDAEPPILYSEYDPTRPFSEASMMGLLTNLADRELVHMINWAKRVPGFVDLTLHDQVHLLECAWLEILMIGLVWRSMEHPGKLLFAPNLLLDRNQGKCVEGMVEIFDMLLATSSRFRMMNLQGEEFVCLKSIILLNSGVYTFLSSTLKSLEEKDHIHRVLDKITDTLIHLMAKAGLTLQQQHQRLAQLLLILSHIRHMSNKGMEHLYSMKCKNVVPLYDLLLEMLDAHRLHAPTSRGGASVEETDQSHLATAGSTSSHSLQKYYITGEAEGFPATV
Sequence of Androgen receptor (Homo sapiens) (P10275 whole entry, looked up): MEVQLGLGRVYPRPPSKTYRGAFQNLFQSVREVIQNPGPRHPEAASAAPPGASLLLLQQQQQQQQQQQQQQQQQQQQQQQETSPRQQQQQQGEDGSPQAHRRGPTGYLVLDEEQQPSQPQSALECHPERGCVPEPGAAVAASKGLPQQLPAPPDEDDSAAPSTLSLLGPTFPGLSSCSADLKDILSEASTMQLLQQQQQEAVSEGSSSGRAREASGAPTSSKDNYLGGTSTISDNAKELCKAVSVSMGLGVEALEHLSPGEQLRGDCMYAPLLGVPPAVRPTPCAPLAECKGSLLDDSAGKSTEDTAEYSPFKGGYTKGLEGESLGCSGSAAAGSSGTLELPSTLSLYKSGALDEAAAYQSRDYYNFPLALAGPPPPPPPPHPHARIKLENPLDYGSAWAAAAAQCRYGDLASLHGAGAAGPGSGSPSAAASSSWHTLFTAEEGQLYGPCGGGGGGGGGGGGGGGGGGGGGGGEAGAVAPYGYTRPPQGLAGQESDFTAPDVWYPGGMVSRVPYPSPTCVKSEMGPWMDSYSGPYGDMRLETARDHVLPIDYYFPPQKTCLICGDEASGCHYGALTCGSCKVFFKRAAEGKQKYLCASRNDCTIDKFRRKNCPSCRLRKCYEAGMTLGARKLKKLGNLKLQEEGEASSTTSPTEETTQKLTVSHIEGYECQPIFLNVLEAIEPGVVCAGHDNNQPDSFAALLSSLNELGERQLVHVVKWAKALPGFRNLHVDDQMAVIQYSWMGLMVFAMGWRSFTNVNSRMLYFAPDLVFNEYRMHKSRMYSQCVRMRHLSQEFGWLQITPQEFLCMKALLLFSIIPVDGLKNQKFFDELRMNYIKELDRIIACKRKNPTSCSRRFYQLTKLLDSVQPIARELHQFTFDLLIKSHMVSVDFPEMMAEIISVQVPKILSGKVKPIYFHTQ

CO[Si](OC)(OC)OC
inactive: Potency [1] | outcome [2] | Potency [3] | Potency [4] | Potency [5] | Potency [6] | outcome [7] | Potency [8] | outcome [9] | Potency [10] | Potency [11] | Potency [12] | Potency [13] | outcome [14] | outcome [15] | outcome [16] | outcome [17] | outcome [18]

CCC(=O)/C=C/c1ccc(OC)cc1
inactive: Potency [1] | outcome [2] | Potency [4] | Potency [5] | Potency [6] | Potency [19] | outcome [9] | Potency [10] | Potency [12] | outcome [14] | outcome [15] | outcome [16] | outcome [17] | outcome [18]

O=C(O)c1ccc[n+]([O-])c1
inactive: Potency [1] | Potency [3] | Potency [4] | Potency [5] | Potency [20] | Potency [6] | Potency [19] | outcome [7] | Potency [8] | outcome [9] | Potency [10] | Potency [11] | Potency [12] | Potency [13] | outcome [14] | outcome [15] | outcome [16] | outcome [17] | outcome [18]

C[C@H]1O[C@@H](n2cc(F)c(=O)[nH]c2=O)[C@H](O)[C@@H]1O
inactive: Potency [1] | outcome [2] | Potency [3] | Potency [4] | Potency [5] | Potency [6] | outcome [7] | Potency [8] | outcome [9] | Potency [10] | Potency [11] | Potency [12] | outcome [14] | outcome [15] | outcome [16] | outcome [17] | outcome [18]

COc1cc(CCC(C)=O)ccc1O
inactive: Potency [1] | Potency [3] | Potency [4] | Potency [5] | Potency [20] | Potency [6] | outcome [7] | Potency [8] | outcome [9] | Potency [10] | Potency [11] | Potency [13] | outcome [14] | outcome [15] | outcome [16]

Cc1ccccc1Br
inactive: Potency [1] | outcome [2] | Potency [3] | Potency [4] | Potency [5] | Potency [6] | outcome [9] | Potency [10] | Potency [11] | Potency [12] | Potency [13] | outcome [14] | outcome [15] | outcome [16] | outcome [17] | outcome [18]

[O-][N+](=Nc1ccccc1)c1ccccc1
inactive: Potency [1] | outcome [2] | Potency [3] | Potency [4] | Potency [5] | Potency [6] | outcome [7] | outcome [9] | Potency [10] | Potency [11] | Potency [12] | Potency [13] | outcome [14] | outcome [15] | outcome [16] | outcome [17] | outcome [18]

FC(F)(F)C(F)(F)C(F)(F)C(F)(F)C(F)(F)C(F)(F)C(F)(F)C(F)(F)C(F)(F)C(F)(F)F
inactive: activity change, negative = inhibition [1] -15.5% [at 8.39 µM] | activation [2] -4.79% [at 8.39 µM] | activity, negative = inhibition [3] 3.92% [at 8.39 µM] | activity change, negative = cytotoxicity [4] 1.46% [at 8.39 µM] | activity change, negative = cytotoxicity [5] -0.929% [at 8.39 µM] | activity change, negative = cytotoxicity [6] -4.55% [at 8.39 µM] | activity change, negative = cytotoxicity [9] 4.74% [at 8.39 µM] | activation [10] 2.84% [at 8.39 µM] | activity change, negative = inhibition [11] 0.137% [at 8.39 µM] | activity change, negative = cytotoxicity [12] 3.97% [at 8.39 µM] | activity change, negative = cytotoxicity [13] 0% [at 8.39 µM] | viability change, negative = cytotoxic [14] -11.6% [at 6.97 µM] | activity change, negative = cytotoxicity [15] 13.6% [at 6.97 µM] | activation [16] 2.81% [at 6.97 µM] | activity, negative = inhibition [17] 0.552% [at 4.65 µM] | activation [18] 0.116% [at 5.23 µM]
